# Laboratory results reported in PubChem BioAssay.
# Values joined by “and” are separate entries in the source; they are usually repeats but may differ in a detail not shown here. Identical values can stand only once. For part of these data: Potency and affinity values are given separately. Some structures have more than one record in an assay (separate samples or runs), and their calls can disagree. Active and inactive are the calls of the source.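 Rule for the calls, unless noted: active = thallium flux through the channel raised or lowered by more than 3 SD from vehicle-only wells, actives on both sides; inactive = the rest.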
# Columns and labels:
# [1] = Cy5 fluorescence interference with SSB-bound oligo, artefact control for HCV NS3 helicase inhibitor project, biochemical, NIH Clinical Collection, E. coli SSB (AID 743268; call rule not given here)
# [2] = tested on: Hepatitis C virus NS3 helicase; assay: HCV NS3 helicase inhibitors, primary screen, biochemical, fluorescence polarization, NIH Clinical Collection (AID 743270; call rule not given here); details: NS3 helicase binding to Cy5-dT15 DNA, stronger effect = higher value, concentration not given here
# [3] = biological target: Single-stranded DNA-binding protein (Escherichia coli (strain K12)) (UniProt P0AGE0); assay: E. coli SSB displacement from DNA, counter-screen for HCV NS3 helicase inhibitor project, biochemical, fluorescence polarization, NIH Clinical Collection (AID 743271; in the data active = inhibition above about 28%); details: stronger effect = higher value, concentration not given here
# [4] = fluorescence interference in NS3h assay format, artefact control for HCV NS3 helicase inhibitor project, biochemical, NIH Clinical Collection (AID 743272; call rule not given here;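 note: HCV NS3 helicase with a Cy5 labelled single stranded DNA probe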); details: fluorescence interference counterscreen, stronger effect = lower value
# [5] = viability rescue of complex I mutant cybrids, primary screen, cell-based, galactose medium, ATP luminescence (AID 1645843;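 active = z-score of at least 1.8 in each of two replicates, scored against plate mean and spread of sample wells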;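 note: positive z means more ATP and so rescue of galactose-driven cybrid death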); details: complex I mutant cybrid cells, 72 h, stronger effect = higher value
# F380Y/beta4 = assay: modulators of BK channel variants, profiling panel, selectivity assay, cell-based, U2OS BacMam, thallium flux, beta subunits (AID 1259406); details: at 30 µM;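 note: initial slope of Thallos dye fluorescence rise after thallium is added; log ratio against the mean of 0.3% DMSO vehicle wells on the same plate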
# [6] = biological target: Calcium-activated potassium channel subunit alpha-1 (Homo sapiens) + Leucine-rich repeat-containing protein 26 (Homo sapiens) (UniProt Q12791+Q2I0M4); assay: as above; details: F380Y/Slo1WT/gamma1, at 30 µM
# Calcium-activated potassium channel subunit alpha-1 (Homo sapiens) + Leucine-rich repeat-containing protein 26 (Homo sapiens), sequence (Q2I0M4 whole entry, looked up, one chain of several): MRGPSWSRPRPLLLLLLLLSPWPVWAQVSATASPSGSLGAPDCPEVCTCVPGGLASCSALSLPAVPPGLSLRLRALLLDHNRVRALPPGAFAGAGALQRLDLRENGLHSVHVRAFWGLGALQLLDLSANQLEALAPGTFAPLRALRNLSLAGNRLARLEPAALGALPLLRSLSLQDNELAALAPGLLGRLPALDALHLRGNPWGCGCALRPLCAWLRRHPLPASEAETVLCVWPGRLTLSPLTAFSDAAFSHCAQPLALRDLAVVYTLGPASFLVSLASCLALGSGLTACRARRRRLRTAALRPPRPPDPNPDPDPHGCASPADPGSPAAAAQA
# R275C = assay: as above; details: at 30 µM
# R275C/beta1 = assay: as above; details: at 30 µM
# R275C/beta2Delta = assay: as above; details: at 30 µM
# R275C/beta4 = assay: as above; details: at 30 µM
# R275C/Slo1WT/beta2 = assay: as above; details: at 30 µM
# [7] = polyglutamine-triggered caspase-3 activation inhibitors, cell-based (AID 1583); details: polyglutamine-induced caspase-3 activation, cell assay; stronger effect = higher value;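 tested at 10 µM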
# [8] = suppressors of polyQ aggregation in yeast, 75Q-TubU reporter (AID 1593); details: Yeast 75Q polyglutamine aggregation reporter
# [9] = rescue of polyQ-huntingtin neuronal dysfunction in worms, whole organism, C. elegans mechanosensory neurons, N-terminal huntingtin (AID 1599); details: touch response, stronger effect = higher value
# [10] = inhibitors of mitochondrial cytochrome c release, biochemical, purified mitochondria (AID 1603); details: stronger effect = lower value;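 note: mouse liver mitochondria challenged with calcium chloride; signal normalized to the plate average as 100%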
# [11] = inhibitors of polyQ protein aggregation (AID 1604); details: polyglutamine-induced protein aggregation inhibition assay; stronger effect = higher value; tested at 2.5 µM
# [12] = enhancers of glutamate uptake in motor neurons, MN-1 cell line (AID 1612); details: MN-1 motor neuron cells, stronger effect = higher value;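 note: tested at 1 µM final; 0% = mean of DMSO vehicle wells on each plate; positive means more glutamate uptake than control and negative means less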
# [13] = suppressors of polyglutamine aggregation in yeast, 75Q-TubH (AID 1616); details: S. cerevisiae 75Q-TubH polyglutamine aggregation suppression; stronger effect = higher value
Structure (SMILES),fluorescence ratio [1],inhibition [2],inhibition [3],fluorescence ratio [4],z-score [5],log fold change Tl+ flux (F380Y/beta4),log fold change Tl+ flux [6],log fold change Tl+ flux (R275C),log fold change Tl+ flux (R275C/beta1),log fold change Tl+ flux (R275C/beta2Delta),log fold change Tl+ flux (R275C/beta4),log fold change Tl+ flux (R275C/Slo1WT/beta2),inhibition [7] [%],score [8],rescue above control [9],cytochrome c release ratio [10],inhibition of aggregation [11] [%],glutamate uptake change [12] [%],aggregation suppression score [13]
N[C@@H](Cc1cc(I)c(Oc2cc(I)c(O)c(I)c2)c(I)c1)C(=O)O,0.87 (inactive),0.45% (inactive),0.29% (inactive),0.88 (inactive),-1.38 (inactive) and -0.805 (inactive),0.107 (active),0.0246 (inactive),0.00175 (inactive),0.0456 (inactive),0.134 (active),0.234 (active),0.0236 (inactive),–,–,–,–,–,–,–
CC1=C(/C=C/C(C)=C/C=C/C(C)=C/C(=O)O)C(C)(C)CCC1,1.02 (inactive),1.36% (inactive),2.57% (inactive),0.87 (inactive),–,0.0201 (inactive),0.0114 (inactive),0.0107 (inactive),0.0531 (inactive),0.0707 (inactive),-0.0336 (inactive),-0.0605 (inactive),16,0.91,3.71,3.67,19.4,-29.4,0.795
CCOC(=O)C1=C(C)NC(C)=C(C(=O)OC)C1c1cccc([N+](=O)[O-])c1 (centres undefined),1 (inactive),4.36% (inactive),8.37% (inactive),1.03 (inactive),–,-0.0639 (inactive),0.00177 (inactive),0.0204 (inactive),0.00401 (inactive),-0.0485 (inactive),-0.023 (inactive),0.016 (inactive),–,–,–,–,–,–,–
NS(=O)(=O)c1cc2c(cc1C(F)(F)F)NC(Cc1ccccc1)NS2(=O)=O (centres undefined),1.02 (inactive),-0.45% (inactive),1.05% (inactive),0.99 (inactive),1.88 (inactive),0.0179 (inactive),-0.0118 (inactive),0.0405 (inactive),0.0248 (inactive),0.0558 (inactive),-0.00759 (inactive),-0.0386 (inactive),23.3,1.25,-3.69,1.06,66.2,10.7,1.15
CCc1nc(N)nc(N)c1-c1ccc(Cl)cc1,0.95 (inactive),-1.36% (inactive),1.81% (inactive),0.94 (inactive),0.72 (inactive),-0.0112 (inactive),-0.0172 (inactive),-0.00785 (inactive),-0.00379 (inactive),0.00565 (inactive),-0.00455 (inactive),-0.0705 (inactive),-13.9,1.35,26.6,1.05,85.8,14.1,0.999
CO[C@@]1(NC(=O)Cc2cccs2)C(=O)N2C(C(=O)O)=C(COC(N)=O)CS[C@@H]21,1.06 (inactive),0.45% (inactive),27.7% (active),1.01 (inactive),-0.58 (inactive),-0.02 (inactive),-0.0176 (inactive),0.0592 (inactive),0.00671 (inactive),-0.0512 (inactive),0.0012 (inactive),0.00869 (inactive),10,0.25,-4.75,0.94,27.8,-21.4,0.182
NC(=O)N1c2ccccc2CC(=O)c2ccccc21,0.99 (inactive),-5.15% (inactive),-2.41% (inactive),0.97 (inactive),-1.62 (inactive) and -0.18 (inactive),-0.0339 (inactive),0.0743 (inactive),-0.0757 (inactive),0.0898 (active),0.1 (active),-0.00127 (inactive),0.048 (inactive),–,–,–,–,–,–,–
COC1=CC(=O)C[C@@H](C)[C@]12Oc1c(Cl)c(OC)cc(OC)c1C2=O,1 (inactive),-4.09% (inactive),-3.53% (inactive),1 (inactive),1.05 (inactive),-0.0398 (inactive),-0.0624 (inactive),-0.0442 (inactive),0.0145 (inactive),-0.00445 (inactive),-0.0288 (inactive),0.00636 (inactive),4.47,1,-5.31,1.14,56.8,-9,1.07
CN(C)CCc1c[nH]c2ccc(C[C@H]3COC(=O)N3)cc12,1.02 (inactive),-2.84% (inactive),-4.33% (inactive),1 (inactive),–,0.0115 (inactive),0.0131 (inactive),-0.02 (inactive),0.0275 (inactive),-0.0113 (inactive),0.00246 (inactive),0.0342 (inactive),–,–,–,–,–,–,–
Cc1ccccc1C(OCCN(C)C)c1ccccc1 (centres undefined),0.78 (active) and 1.01 (inactive),-10.4% (inactive) and -11.4% (inactive),-0.48% (inactive) and -2.76% (inactive),0.88 (inactive) and 1.01 (inactive),-0.455 (inactive) and 0.28 (inactive) and 1.22 (inactive),0.102 (inactive) and 0.0432 (inactive),-0.00307 (inactive) and 0.0363 (inactive),0.02 (inactive) and -0.0278 (inactive),0.0357 (inactive) and 0.0895 (inactive),0.0594 (inactive) and 0.0469 (inactive),0.0108 (inactive) and 0.0539 (inactive),0.0116 (inactive) and 0.0357 (inactive),-34.1,1.23,-6.28,1.72,70.1,36.2,1.25
